Data: ChEMBL document CHEMBL3988442, “University of Dundee, Small-Polar-MMV Screening Library” (2021)
The whole screen tested about 53,000 compounds, of which about 900 (1.7%) showed an effect of 50% or more. The entries come from a sample that favours strong results as a whole.

system: Mycobacterium tuberculosis; assay: Cornell - Phenotypic assay to identify agents that inhibit growth of Mycobacterium tuberculosis; assay type: functional; set-up: scale not given: direction of the effect not stated beside the values; conditions: 10 mM as filed; unlikely as a test dose

SMILES	Percent Effect
CCCc1nnc(N2CC[C@@](O)(C3CCOCC3)[C@H](C)C2)s1	-20.29%
CCN(Cc1ccncc1)CC1(O)CCN(C(=O)c2cnn(C)c2)C1 (centres undefined)	-5.524%
CCc1ccc2c(C3CN(S(C)(=O)=O)C3)ncn2c1	13.01%
Br.Cc1ccccc1OC1CCN(CC(=O)Nc2ccn(C)n2)CC1	51.43%
O=C1NCC2(CCCN(c3ncnc4c3CCC4)CC2)O1 (centres undefined)	11.26%
CC(C)Nc1nc(N2CCCC2)nc2c1CN(C)CC2	33.38%
CCC(Nc1nc(C(C)C)nc2c1cnn2C)c1ccc(O)cc1 (centres undefined)	1.347%
O=C(NCCc1cccc(Cl)c1)C1CCOCC1	10.9%
O=C(NCCO)Nc1cnc2cc(Cl)ccc2c1O	103.7%
FC(F)(F)c1cc(C2CCN(c3cnccn3)CC2)n2ccnc2n1	47.21%
O=C(Nc1ccccc1OCc1ccccn1)NC1CCOCC1	30.18%
CN(Cc1nnc(C2CC2)n1C)C1CCN(Cc2ccon2)C1 (centres undefined)	-5.558%
Clc1ccc(N2CCN(CCCN3CCCCC3)CC2)nc1	25.77%
CSCC[C@@H](CO)Nc1nc(-c2ccccn2)nc2c1c(C)nn2C	2.174%
O=C(NCc1ccccc1)NCc1nc(-c2ccncc2)n[nH]1	13.27%
CCOc1cccc(COC(=O)c2cc(Cl)ccn2)n1	14.29%
CCC(C)NC(=O)c1coc(COc2cccc(F)c2)n1 (centres undefined)	60.97%
COc1cccc(N2CCN(Cc3ncc[nH]3)CC2=O)c1	-18.02%
Cc1ccccc1CN1CCCC1c1cccc(Nc2nccs2)n1 (centres undefined)	44.82%
CCS(=O)(=O)N1CCCCC1c1nc(CC(C)C)no1 (centres undefined)	28.4%
Cl.Clc1cccc(N[C@H]2CCCN[C@H]2Cc2ccccc2)c1	107%
N#Cc1ncn(CCC(=O)Nc2cc(Cl)ccc2Cl)n1	44.53%

SMILES	Percent Effect
COc1cccc(C(=O)Oc2cc(=O)n3cccc(C)c3n2)c1	35.2%
Cc1nc(N(C)C)cc(C2(C)CCCNC2)n1 (centres undefined)	54.11%
Cc1cc(-c2cnc(NC3CC3)nc2-c2ccoc2C)on1	6.588%
c1cc(CN2CCCC(c3ccnc4nccn34)C2)ccn1 (centres undefined)	21.25%
COC(=O)c1cc(C(=O)N2CCc3ccc(F)cc3C2C)ccn1 (centres undefined)	5.538%
Cc1ccc(NC(=O)CNc2cccc3c2CCCC3)c(Br)c1	51.04%
CCC1CCCCN1C(=O)Cn1nc(-c2ccc(C)o2)cc(N)c1=O (centres undefined)	-6.265%
CN1CCCC1c1cncc(C(=O)NCCN2CCCCC2)n1 (centres undefined)	5.104%
CCc1nc(C2CCCN2C(=O)c2csc(COC)n2)no1 (centres undefined)	-20.84%
CC[C@H](C)Nc1nccc(-c2cnc3sccn3c2=O)n1	-1.989%
Cn1cc(CN(Cc2ccccn2)Cc2ccccc2Cl)cn1	9.224%
Cc1nn2c(NC(=O)CSc3nccn3C)csc2nc1=O	-11.03%
CCc1nccn1C1CCCN(C(=O)c2cccc3c2OCO3)C1 (centres undefined)	-43.9%
Cc1cnn(C2CCCN(C(=O)CCCc3ccccn3)C2)c1 (centres undefined)	2.711%
CCOc1cccc(CCNC(=O)Cc2ccn[nH]2)n1	-3.182%
Cc1nc(N[C@H]2COC[C@@H]2N2CCCC2)c2cnn(C)c2n1	2.791%
Cc1cc(CC(=O)NC2CCCN(Cc3ccccc3)C2=O)n[nH]1 (centres undefined)	-5.186%
O=C(NCCc1c[nH]c2ccccc12)C1(n2cnnn2)CCCCC1	25.7%
COc1cccc(CCC(=O)Nc2ccn(C)n2)c1OC	-2.109%
Cn1nccc1NC(=O)CN1CCc2sccc2C1	-1.554%
Cc1cc(N[C@H]2CCCN(Cc3ccccc3)C2)n2nc(C)cc2n1	-6.549%
Cc1nc(CCC(N)=O)cc(C2CCCCN2S(C)(=O)=O)n1 (centres undefined)	34.9%

SMILES	Percent Effect
CCn1nnc(NCc2ccc(-c3ccc(Br)cc3)o2)n1	69.94%
COCC(O)CN(C)c1ccnc2cc(Br)ccc12 (centres undefined)	6.843%
CN(Cc1ccncc1)c1cncc(Br)c1	-1.215%
Cc1ccc(CN2CC[C@H]3C[C@H](c4nc(C5CC5)cs4)O[C@@H]3C2)o1	67.24%
CCc1nnc(CS(=O)(=O)c2ccc(C)c(C)c2)n1C	-14.67%
Cc1ccc(CSc2nc(N)cc(NCCC(N)=O)n2)cc1	44.65%
CCC(CO)NCc1ccc(-c2ccc(Cl)cc2)o1.Cl (centres undefined)	16.24%
O=C(Nc1ccccn1)NC(CCCO)c1ccccc1 (centres undefined)	-24.69%
Cn1cnnc1SCc1cc2c(cc1Cl)OCO2	23.01%
Cc1nnc(CN(Cc2cccc(Br)c2)C2CC2)o1	22.14%
CS(=O)(=O)N1CCCC1C(=O)Nc1cnc2n1CCCC2 (centres undefined)	9.053%
Cc1cnn(CC2CCCN2Cc2nnc(C(C)C)o2)c1 (centres undefined)	-69.76%
COc1ccc2c(c1)OCC(Cc1cc(C(=O)N3CCCC3)ccn1)C2 (centres undefined)	3.952%
Cc1ccc(C)n1-c1ccc(C(=O)NCCNc2ncccn2)cc1	76.43%
CC(NC(=O)Cc1ccccc1F)C(=O)N1CCS(=O)(=O)CC1 (centres undefined)	19.17%
Cn1ccnc1-c1nc(N2CCCCC2)ncc1-c1ccccc1F	56.75%
Cc1cnn(CC2CN(c3ncnc4ccccc34)CCO2)c1 (centres undefined)	29.19%
COc1cc(-c2cc(N)ncn2)cc(OC)c1OC	14.69%
CCN1CCN(c2nsc(-c3cccnc3)c2C#N)CC1	8.063%
COc1ccc(N2CCN(C(=O)COc3c(C)occc3=O)CC2)cc1	55.27%
